Experimental data taken from the antibiotic and cytotoxicity screens of Wong et al. (2023).
The whole screen tested about 39,000 compounds, of which about 3,300 (8.5%) were called active. Only a selection was taken, and actives are over-represented in it overall.

What follows are compounds tested on HepG2 (assay: cytotoxicity call (relative viability < 0.9)). Details: 10 µM.

Compound | cytotoxicity call
C[C@@H]1CCCCO[C@H](CN(C)Cc2ccc(C(F)(F)F)cc2)[C@H](C)CN([C@@H](C)CO)C(=O)c2cc(NS(=O)(=O)c3ccccc3)ccc2O1 | active
C[C@H](CO)N1C[C@H](C)[C@H](CN(C)Cc2ccc(-c3ccccc3)cc2)Oc2ccc(NC(=O)CCC(F)(F)F)cc2CC1=O | inactive
CC(=O)N1[C@@H]2c3ccc(-c4ccccc4)c(=O)n3C[C@H]1[C@H](CO)[C@H]2C(=O)NCCCN1CCOCC1 | inactive
C[C@@H]1CN([C@@H](C)CO)C(=O)c2cccc(NC(=O)c3ccc(-c4nccs4)cc3)c2O[C@@H]1CN(C)Cc1ccc(C(F)(F)F)cc1 | active
COc1ccc(NC(=O)Nc2ccc3c(c2)C(=O)N([C@@H](C)CO)C[C@@H](C)[C@@H](CN(C)Cc2ccccc2)OCCCC[C@@H](C)O3)cc1 | active
COc1ccc(CN(C)C[C@H]2OCCCC[C@H](C)Oc3ccc(NS(=O)(=O)c4ccc(Cl)cc4)cc3C(=O)N([C@H](C)CO)C[C@@H]2C)cc1 | inactive
C[C@@H]1CN([C@@H](C)CO)C(=O)Cc2cc(NC(=O)c3ccncc3)ccc2O[C@@H]1CN(C)Cc1ccc(-c2ccccc2)cc1 | inactive
C[C@H](CO)N1C[C@H](C)[C@H](CN(C)S(=O)(=O)c2cccs2)Oc2ccc(NC(=O)Nc3cccc4ccccc34)cc2CC1=O | inactive
CC(C)NC(=O)Nc1ccc2c(c1)C(=O)N([C@H](C)CO)C[C@@H](C)[C@H](CN(C)C(=O)Nc1ccc(C(F)(F)F)cc1)OCCCC[C@H](C)O2 | inactive
O=C(Oc1ccccc1C(=O)O)c1ccccc1O | inactive
COc1ccc(S(=O)(=O)Nc2cccc3c2O[C@@H](CN(C)C(=O)Nc2cccc4ccccc24)[C@H](C)CN([C@@H](C)CO)C3=O)cc1 | active
C#CCN(C)CCCOc1ccc(Cl)cc1Cl.Cl | inactive
Cc1cccc2c3c(ccc12)C1=C(C(=O)C3=O)C(C)CO1 (centres undefined) | active
C[C@@H]1CN([C@@H](C)CO)C(=O)Cc2cc(NC(=O)Cc3ccccc3)ccc2O[C@@H]1CN(C)Cc1ccc(Cl)c(Cl)c1 | active
COc1ccc(NC(=O)Nc2ccc3c(c2)C(=O)N([C@@H](C)CO)C[C@@H](C)[C@@H](CN(C)Cc2ccc(-c4ccccc4)cc2)O3)cc1 | active
Cc1noc(C)c1NC(=O)N(C)C[C@@H]1Oc2c(NC(=O)Nc3cccc4ccccc34)cccc2C(=O)N([C@H](C)CO)C[C@@H]1C | inactive
COc1ccc(CN(C)C[C@@H]2Oc3ccc(NC(=O)Nc4cccc5ccccc45)cc3CC(=O)N([C@H](C)CO)C[C@H]2C)cc1 | inactive
Cc1noc(C)c1NC(=O)Nc1ccc2c(c1)C(=O)N([C@H](C)CO)C[C@H](C)[C@@H](CN(C)Cc1ccc(Cl)c(Cl)c1)OCCCC[C@H](C)O2 | inactive
O=C(C[C@@H]1C[C@@H]2c3cc(NS(=O)(=O)c4ccccc4)ccc3O[C@@H]2[C@@H](CO)O1)NC1CCCCC1 | inactive
CSCCC(NC(=O)C(Cc1c[nH]c2ccccc12)NC(=O)CCNC(=O)OC(C)(C)C)C(=O)NC(CC(=O)O)C(=O)NC(Cc1ccccc1)C(N)=O (centres undefined) | inactive

Compound | cytotoxicity call
CN(C)c1cc(CNCC(C)(C)C)c(O)c2c1C[C@H]1C[C@H]3[C@H](N(C)C)C(=O)[C@H](C(N)=O)C(=O)[C@@]3(O)C(=O)[C@@H]1C2=O | inactive
C[C@H]1CN([C@@H](C)CO)C(=O)c2cccc(NC(=O)CCCCCC(=O)Nc3ccccc3N)c2O[C@@H]1CN(C)S(=O)(=O)c1cn(C)cn1 | inactive
O=c1[nH]nc(N2CCOCC2)c(=O)[nH]1 | inactive
COc1cccc(-c2ccc3c(c2)O[C@@H](CN(C)C(=O)C2CC2)[C@@H](C)CN([C@H](C)CO)S3(=O)=O)c1 | inactive
C[C@H](CO)N1C[C@H](C)[C@@H](CN(C)C(=O)Nc2ccc(C(F)(F)F)cc2)OCCCC[C@H](C)Oc2ccc(NS(=O)(=O)c3ccc(Cl)cc3)cc2C1=O | active
C[C@@H]1CN([C@@H](C)CO)C(=O)c2cc(NC(=O)Nc3ccccc3)ccc2O[C@@H](C)CCCCO[C@H]1CN(C)S(=O)(=O)c1ccc(Cl)cc1 | active
CCCN(C)C[C@H]1OCCCC[C@H](C)Oc2ccc(NC(=O)Nc3ccc(F)cc3)cc2C(=O)N([C@@H](C)CO)C[C@H]1C | inactive
C[C@H](CO)N1C[C@H](C)[C@@H](CN(C)C)Oc2ccc(NS(=O)(=O)c3ccc(Cl)cc3)cc2CC1=O | inactive
C[C@H](CO)N1C[C@H](C)[C@H](CN(C)C(=O)Nc2cccc(C(F)(F)F)c2)OCc2ccccc2-c2c(n(C)c3ccccc23)C1=O | inactive
COc1ccc(S(=O)(=O)N2C[C@H](O)COC[C@@H]3O[C@H](CC(=O)NCCCN(C)C)CC[C@H]32)cc1 | inactive
C[C@@H]1CN([C@H](C)CO)C(=O)c2cc(NC(=O)Cc3ccccc3)ccc2O[C@@H](C)CCCCO[C@H]1CN(C)S(=O)(=O)c1ccc(F)cc1 | inactive
C[C@@H]1CCCCO[C@H](CN(C)C(=O)NC2CCCCC2)[C@H](C)CN([C@H](C)CO)C(=O)c2cc(NS(=O)(=O)c3ccc(Cl)cc3)ccc2O1 | active
CCCC(=O)Nc1ccc2c(c1)C(=O)N(C)C[C@@H](OC)[C@H](C)CN(S(=O)(=O)c1cn(C)cn1)[C@H](C)CO2 | inactive
COc1ccc(NC(=O)N(C)C[C@H]2Oc3ccc(NS(=O)(=O)c4cn(C)cn4)cc3CC(=O)N([C@H](C)CO)C[C@H]2C)cc1 | inactive
C[C@H](CO)N1C[C@H](C)[C@@H](CN(C)Cc2ccc(-c3ccccc3)cc2)Oc2ccc(NC(=O)Nc3ccccc3)cc2C1=O | active
Cc1noc(C)c1S(=O)(=O)N(C)C[C@@H]1Oc2ccc(NS(=O)(=O)c3cccs3)cc2CC(=O)N([C@H](C)CO)C[C@@H]1C | inactive
C[C@@H]1CCCCO[C@H](CN(C)C(=O)NC2CCCCC2)[C@H](C)CN([C@H](C)CO)C(=O)c2cc(NC(=O)Nc3ccc(C(F)(F)F)cc3)ccc2O1 | inactive
C[C@H]1CN([C@@H](C)CO)C(=O)c2cccc(NS(=O)(=O)c3ccc(F)cc3)c2O[C@H]1CN(C)S(C)(=O)=O | inactive
C[C@@H]1CN([C@@H](C)CO)C(=O)c2cc(NC(=O)NC3CCCCC3)ccc2O[C@@H](C)CCCCO[C@H]1CN(C)Cc1ccc(C(=O)O)cc1 | inactive
